Compound activity as filed in PubChem.
USP30 inh = inhibitors of human USP30 deubiquitinase | Ubiquitin carboxyl-terminal hydrolase 30 (Homo sapiens), Q70CQ3 | purified USP30, Ub-rhodamine cleavage fluorescence | inhibition, % at 25 µM | 5.3% of 47,000 active | AID 1645860, 2021
OTUD3 block = inhibitors of human OTUD3 deubiquitinase; OTU domain-containing protein 3 (Homo sapiens), Q5T2D3; purified OTUD3, Ub-rhodamine fluorescence, 2 h; inhibition, % at 25 µM; 0.7% of 47,000 active; AID 1645858, 2021
USP17 block = inhibitors of human USP17 deubiquitinase. purified USP17, Ub-rhodamine cleavage fluorescence, 3 h. 6.5% of 47,000 active. Ubiquitin carboxyl-terminal hydrolase 17-like protein 5 (Homo sapiens), A8MUK1. inhibition, % at 50 µM
USP28 block = inhibitors of human USP28 deubiquitinase | 3% of 47,000 active | AID 1645857, 2021 | purified USP28, Ub-rhodamine cleavage fluorescence, 30 min | inhibition, % at 25 µM
A number is an active result. Rows were chosen to be rich in hits. Some 12% of all compounds tested hit in one or more screens of this group. No stated cut-off is given here; in the data, active means inhibition above about 30%; inactive means the rest.

For Cc1ccc2nc(CNc3cc(F)ccc3C)cc(=O)n2c1 the results were USP30 inh inactive, OTUD3 block inactive, USP17 block inactive and USP28 block inactive.
For CCC1(c2ccccc2)NC(=O)N(CC(=O)N(c2ccccc2)C(C)C)C1=O (centres undefined) the results were USP30 inh 37, OTUD3 block inactive, USP17 block inactive and USP28 block inactive.
`O=C(Nc1sc2c(c1-c1nc3ccccc3[nH]1)CCCC2)c1ccncc1` gave USP30 inh inactive, OTUD3 block inactive, USP17 block inactive and USP28 block inactive.
Screening CCCCNc1nc2ccncc2n(Cc2ccccc2)c1=O returned OTUD3 block inactive and USP17 block inactive.
Cc1ccc(CNc2nc3c(-c4ccc(C)cc4)nnn3c3ccccc23)cc1 was read as USP30 inh inactive, OTUD3 block inactive, USP17 block inactive and USP28 block inactive.
CC(=O)Nc1nsc(N2CCC(C(=O)N3CCN(c4ccccc4F)CC3)CC2)n1 was read as USP30 inh inactive, OTUD3 block inactive, USP17 block inactive and USP28 block inactive.
Cc1cc(C(=O)O)c(C)n1Cc1cccs1 was read as USP30 inh inactive, OTUD3 block inactive, USP17 block inactive and USP28 block inactive.
Cc1sc2ncnc(OCc3ccc([N+](=O)[O-])cc3)c2c1C was read as USP30 inh inactive, OTUD3 block inactive, USP17 block inactive and USP28 block 46.1.
Screening O=C(c1cnccn1)N1CCC2(CC1)CCN(CC1CC1)C2=O returned USP30 inh inactive, OTUD3 block inactive, USP17 block inactive and USP28 block inactive.
`COc1cccc(C(=O)Nc2cnc(-c3ccccc3)nc2)c1` gave USP30 inh inactive, OTUD3 block inactive, USP17 block inactive and USP28 block inactive.
Screening CC(=O)O[C@@H](C/C=C(\C)C(=O)O)[C@@H](C)[C@H]1C[C@H](OC(C)=O)[C@@]2(C)C3=CC[C@H]4C(C)(C)[C@H](O)CC[C@]4(C)C3=CC[C@]12C returned USP30 inh 62, OTUD3 block inactive, USP17 block 56 and USP28 block 45.
COc1ccc(CCN2CC(C(=O)Nc3ccc4c(c3)OCO4)CC2=O)cc1OC (centres undefined) was read as USP30 inh inactive, OTUD3 block inactive, USP17 block inactive and USP28 block inactive.
For Cc1ccc(C)c(S(=O)(=O)N2CCN(c3ccc4nnc(-c5ccco5)n4n3)CC2)c1 the results were USP30 inh 41, OTUD3 block inactive, USP17 block 63 and USP28 block 46.
For CC(C)c1n[nH]c(=O)c2c1nnn2Cc1ccccc1F the results were USP30 inh 34, OTUD3 block inactive, USP17 block inactive and USP28 block inactive.
O=C(Nc1ccc(-n2cccc2)cc1)c1ccc(Cl)cc1 was read as USP30 inh inactive, OTUD3 block inactive, USP17 block inactive and USP28 block inactive.
Screening O=C1C/C(=C\c2ccc3c(c2)OCO3)Cc2ccccc21 returned USP30 inh inactive, OTUD3 block inactive, USP17 block inactive and USP28 block 30.
Cc1cccc(-c2nc(NC(=O)COc3ccc(F)cc3)no2)c1 was read as USP30 inh 68.0, OTUD3 block inactive, USP17 block 71.4 and USP28 block 60.5.
Screening COc1cccc(Cn2nc3n(C(C)C)c(=O)c4ccc(C(=O)NCC(C)C)cc4n3c2=O)c1 returned USP30 inh inactive, OTUD3 block inactive, USP17 block 33 and USP28 block inactive.
`CCOC(=O)c1ccc(S(=O)(=O)N2CCC(C(=O)OC(C)C(=O)Nc3cccc([N+](=O)[O-])c3)CC2)cc1` (centres undefined) gave USP30 inh 82.7, OTUD3 block inactive, USP17 block inactive and USP28 block 42.4.
CC1=C(C(=O)NCc2ccccc2)C(c2ccc(C)cc2)n2ncnc2N1 (centres undefined) was read as USP30 inh 34, OTUD3 block inactive, USP17 block inactive and USP28 block inactive.
Screening CCCCN1Cc2sc(NC(=O)Nc3ccccc3F)nc2C1=O returned USP30 inh inactive, OTUD3 block inactive, USP17 block 33 and USP28 block inactive.
Screening Nc1c(-c2nc3ccccc3[nH]2)c2nc3ccccc3nc2n1Cc1cccc(Cl)c1 returned USP30 inh inactive, OTUD3 block inactive, USP17 block 46 and USP28 block 36.
Screening Cc1ccc(C)c(OCCOCCN2CCNCC2)c1C returned USP30 inh inactive, OTUD3 block inactive, USP17 block inactive and USP28 block inactive.
Screening Cc1ccc(-c2c(C(=O)NCc3ccccc3F)oc(=O)c3ccccc23)cc1 returned USP30 inh inactive, OTUD3 block inactive, USP17 block inactive and USP28 block inactive.
`COc1ccc(C2C(C(=O)Nc3ccccc3OC)=C(C)Nc3nnnn32)cc1Br` (centres undefined) gave USP30 inh inactive, OTUD3 block inactive, USP17 block 74 and USP28 block inactive.
